Screen size: about 5,500 compounds; about 2,000 (36%) were called active. Not shown: some 18% with an inconclusive outcome. No stated cut-off is given here; in the data, active means normalized growth mostly below about 0.91 (no sharp cut-off); inconclusive means no clear call, values can overlap the other calls; inactive means mostly above about 0.92. The list shows a part of the results.
Assay: chemical genetic growth profiling, strain panel (AID 1159580);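 further: tested at 20 µM; growth read once vehicle control cultures reached saturation at 30 °C; 1 = growth at the plate median or of vehicle wells; lower values mean less growth of the strain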
Conditions: S. cerevisiae deletion strains, growth OD

Measured: normalized growth

CC1=C(C)C(=O)C(CCCCC#CCCCC#CCO)=C(C)C1=O
inactive: locus YAL013W, strain DEP1, hits give low values 0.995 | locus YAL040C, strain CLN3, hits give low values 0.993 | locus YCL061C, strain MRC1 (second series), hits give low values 1 | locus YDR363W, strain ESC2, hits give low values 0.988 | locus YER002W, strain NOP16, hits give low values 0.996 | locus YMR263W, strain SAP30, hits give low values 1 | locus YNL128W, strain TEP1, hits give low values 0.998 | locus YNL175C, strain NOP13, hits give low values 1 | locus YNL197C, strain WHI3, hits give low values 0.997 | locus YNL224C, strain SQS1, hits give low values 0.984 | locus YOR083W, strain WHI5 (second series), hits give low values 0.975

From PubChem BioAssay AID1159580 (chemical genetic matrix, 2015)
